# Only some compounds are listed: those with a hit (about 3.4% of all), similar ones and a draw of the others.
# GPR151 ag – activators of human GPR151 | Q8TDV0 | PathHunter beta-arrestin GPR151 cells, luminescence | activation, % at 11.2 µM | 650,000 compounds, 1% hits; in the data active = activation above about 4.9%;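 also: 0% = median of compound wells and 100% = cells with positive control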
# TEAD-YAP inh – TEAD-YAP interaction inhibition; HEK-TIYL cells, TEAD-Gal4/YAP UAS-luciferase luminescence; inhibition, % at 9.12 µM; 640,000 compounds, 1.4% hits; AID 1259422; in the data active = inhibition above about 32%;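 also: 0% = median of test compound wells and 100% = reference inhibitor wells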
# FBW7 activator – activators of human E3 ligase FBW7; normalized activity (activation), % at 26.1 µM; Q969H0; AlphaScreen FBW7–phospho-cyclin E peptide binding, activator screen; AID 1259310; 650,000 compounds, 0.13% hits; in the data active = normalized activity above about 1.9%;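 also: purified mutant Fbw7 with reduced substrate affinity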
# Target sequence (Q969H0 whole entry, looked up): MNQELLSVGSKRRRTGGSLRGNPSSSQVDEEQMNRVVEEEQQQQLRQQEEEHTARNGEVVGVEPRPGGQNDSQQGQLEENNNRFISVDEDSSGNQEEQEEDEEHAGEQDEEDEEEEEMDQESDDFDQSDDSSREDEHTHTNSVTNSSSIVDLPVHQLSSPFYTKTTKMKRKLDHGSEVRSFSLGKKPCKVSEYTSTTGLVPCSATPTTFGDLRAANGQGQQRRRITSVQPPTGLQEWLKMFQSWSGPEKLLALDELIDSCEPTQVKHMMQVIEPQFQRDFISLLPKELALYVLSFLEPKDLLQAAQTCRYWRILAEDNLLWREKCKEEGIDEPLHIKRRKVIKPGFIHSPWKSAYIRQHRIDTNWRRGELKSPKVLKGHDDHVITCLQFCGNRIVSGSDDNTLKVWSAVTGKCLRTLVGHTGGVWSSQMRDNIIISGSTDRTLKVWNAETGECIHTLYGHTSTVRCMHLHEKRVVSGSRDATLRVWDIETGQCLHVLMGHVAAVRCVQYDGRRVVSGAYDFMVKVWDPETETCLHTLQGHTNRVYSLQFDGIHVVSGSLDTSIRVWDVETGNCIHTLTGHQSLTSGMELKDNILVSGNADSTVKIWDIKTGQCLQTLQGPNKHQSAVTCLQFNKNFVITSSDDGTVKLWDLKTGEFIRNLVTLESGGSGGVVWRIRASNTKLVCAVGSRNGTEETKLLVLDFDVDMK
# MITF inh – human MITF inhibition, primary screen; inhibition, % at 2.6 µM; AlphaScreen MITF homodimerization, bead proximity signal; 650,000 compounds, 0.91% hits; in the data active = inhibition above about 50%;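 also: 0% = vehicle wells with protein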
# MITF confirm – human MITF inhibition, confirmation. AID 1259372. 4,700 compounds, 16% hits. shares compounds with MITF inh. AlphaScreen MITF homodimerization, biotin/His-MITF beads. inhibition, % at 2.6 µM;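 active = inhibition above a cutoff derived from the DMSO control wells, cut at about 28% in these data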;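 also: 0% = MITF dimer wells with DMSO only; inhibitors lower the bead chemiluminescence by keeping MITF from dimerizing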
# AlphaScreen intf2 – optically interferes with AlphaScreen signal; 4,700 compounds, 7.6% hits; shares compounds with MITF inh; inhibition, % at 2.6 µM; AID 1259376; LysRS AlphaScreen counterscreen, signal interference, triplicate;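 active = inhibition above a cutoff derived from the DMSO control wells, cut at about 30% in these data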
# Starred values were filed as active, the others as inactive; / = no result shown.
SMILES,GPR151 ag,TEAD-YAP inh,FBW7 activator,MITF inh,MITF confirm,AlphaScreen intf2
COc1ccc(CN2CCN(Cc3ccccc3C)CC2)cc1OC,-1,10,0,62*,5,14
COc1ccccc1NC(=O)CCSCCC(=O)Nc1ccccc1OC,-1,3,0,-11,/,/
CN(c1ccc(C(=O)NCc2ccccn2)cc1)S(=O)(=O)c1ccc(Cl)cc1,1,13,0,58*,-14,-3
N#CCCn1cc(/C=C(\C#N)C(=O)O)c(-c2cccc(OC(F)F)c2)n1,3,-12,0,-4,/,/
COC(=O)Nc1ccc(S(=O)(=O)NCCc2c[nH]c3ccc(OC)cc23)cc1,1,14,0,-11,/,/
CC(=O)Nc1sc(Cc2ccc3c(c2)OCO3)c(C)c1C(N)=O,-1,-2,0,2,/,/
Cc1ccc(S(=O)(=O)NCCOC23CC4CC(CC(C4)C2)C3)cc1C,1,-11,0,-15,/,/
C/C(=N\O)c1oc2ccc3c(C)cc(=O)oc3c2c1C,0,6,0,0,/,/
COc1ccc(S(=O)(=O)N2CCN(C3CCCCCCC3)CC2)cc1,0,1,0,32,/,/
CCOC(=O)c1sc2nc3c(c(-c4ccco4)c2c1N)CCCC3,0,8,1,1,/,/
COCCn1c(=S)[nH]c2cc(C(=O)NCc3ccc(C)cc3)ccc2c1=O,0,-5,0,62*,1,8
O=c1[nH]cc(S(=O)(=O)O)c2ccccc12,1,1,1,65*,-4,1
CC(NCC1(N2CCOCC2)CCCCC1)C(=O)N1CCc2ccccc21 (stereo unspecified),-2,-3,0,53*,-1,7
O=C(c1ccncc1)N1CCN(Cc2ccc3ccccc3c2)CC1,1,5,0,79*,-17,-5
COCc1ccc(CN2CCCC(c3[nH]ncc3-c3c(F)cccc3F)C2)o1 (stereo unspecified),-1,14,0,10,/,/
COC(=O)C1(N2CCOCC2)/C(=C(\O)c2ccccc2)C(=O)C(=O)N1c1ccccc1 (stereo unspecified),-1,-27,0,-1,/,/
Cc1[nH]c(=O)[nH]c1C(=O)CCCCC(=O)OCC(=O)Nc1ccc(S(N)(=O)=O)cc1,2,19,-1,95*,101*,75*
Brc1ccccc1OCCCCN1CCNCC1,0,-7,0,51*,-9,-6
CCN1CCN(CC(=O)N/N=C/c2cc(Br)cs2)CC1,0,20,1,68*,-1,3
CCC(=O)c1ccccc1OCCN1CCN(Cc2ccccc2)CC1,1,14,0,66*,7,3
CCOC(=O)C1=C(C)N=c2s/c(=C\c3cc(Cl)c(OC)c(OC)c3)c(=O)n2C1c1ccc(OCC)cc1 (stereo unspecified),0,-2,0,51*,-9,-7
Clc1cccc(CN2CCN(C3CCCCCC3)CC2)c1,-1,1,0,69*,-5,-6
CCCc1cc(C(=O)Nc2cccc(C(F)(F)F)c2)no1,0,-7,0,8,/,/
Cc1cc(C)c(C(=O)N2CCC(=O)N(Cc3cn4cccc(C)c4n3)CC2)[nH]1,3,-7,0,-1,/,/
COCCNCCCOc1ccc(C(C)(C)c2ccccc2)cc1,-1,10,0,85*,2,7
SMILES,GPR151 ag,TEAD-YAP inh,FBW7 activator,MITF inh,MITF confirm,AlphaScreen intf2
OCC1CCCCN1Cc1nc(N2CCCCCC2)c2ccccc2n1 (stereo unspecified),0,8,0,1,/,/
COc1ccc(C(=O)C2CCCN(Cc3ccc(N4CCNC4=O)cc3)C2)cc1OC (stereo unspecified),0,-4,0,15,/,/
O=C(Nn1c(-c2cccc(Cl)c2)nc2ccccc2c1=O)c1cnccn1,-1,-1,0,6,/,/
COc1cccc(OC)c1OCCN(C)C,-1,5,0,59*,22,-7
Cc1cc(NCc2cccc(C(F)(F)F)c2)nc(Nc2ccc(OC(F)(F)F)cc2)n1,-1,30,0,-12,/,/
COC(=O)COc1cccc2c(=O)n(CC(=O)Nc3c(C)cc(C)cc3C)ccc12,0,5,0,-13,/,/
COc1cc(/C=N/NC(=O)C(C)Nc2cccc(C)c2)ccc1O (stereo unspecified),-1,14,0,2,/,/
O=S(=O)(c1ccc(Cl)cc1)N1CCN(Cc2ccc(F)cc2)CC1,1,-3,0,1,/,/
CCCN(CCC)C(=O)c1c(NC(C)=O)sc2c1CCCCC2,2,-10,0,65*,63*,38*
O=C1CCCc2c1cc(C(=O)NCc1ccccc1)c(=O)n2-c1ccccc1,-1,0,0,9,/,/
COc1ccc(S(=O)(=O)N(Cc2cc3ccc(C)cc3[nH]c2=O)CC2CCCO2)cc1 (stereo unspecified),-1,12,0,69*,10,17
Cc1ncc(CO)c(/C=N/Nc2ccc(C(F)(F)F)cc2[N+](=O)[O-])c1O,1,4,0,-10,/,/
Cc1cc(OCC(=O)Nc2ccc(S(N)(=O)=O)cc2)ccc1C(C)C,1,0,0,-3,/,/
COCCCNCCCCOc1c(Cl)cc(C)cc1Br,0,15,0,58*,5,10
COc1ccc2c(=O)c(-c3ccc4c(c3)OCCCO4)coc2c1,-1,-23,0,18,/,/
CCS(=O)(=O)N1CCN(Cc2cccc(Cl)c2)CC1,2,-9,0,59*,9,13
CCOc1ccc2nc(NCCNC(=O)c3cccc(F)c3)c(C#N)cc2c1,1,-8,0,3,/,/
Cc1ccc(C(C)(C)C)c(OCCOCCN(C)C)c1,-1,0,0,68*,-3,-8
C=CCNCCOc1ccc(C)cc1[N+](=O)[O-],3,-3,0,52*,-23,-3
CCN1CCN(CCCNc2nnc(Cc3cccnc3)c3ccccc23)CC1,0,2,1,10,/,/
c1ccc(-c2noc(-c3cccc4ccccc34)n2)nc1,-5,29,0,11,/,/
CCC(=O)Nc1cccc(NC(=O)c2ccc(OC)c(Br)c2)c1,-1,-44,0,-6,/,/
CCCN(CCC)S(=O)(=O)c1ccc(C(=O)Nc2sc3c(c2C(N)=O)CCN(CC)C3)cc1,1,0,0,71*,-2,-4
COc1ccc(C(=O)N2CCN(Cc3cccc(F)c3)CC2)cc1,-1,-11,0,46,/,/
CC1CN(c2nc3c(c(=O)[nH]2)CCN(Cc2cccc(C#N)c2)C3)CC(C)O1 (stereo unspecified),-1,-3,0,20,/,/
Cc1cc(Cl)c(OCCOCCn2ccnc2)c(Br)c1,2,-7,0,75*,17,20
Oc1cccc(Nc2nc(-c3ccncc3)cs2)c1,-1,3,0,6,/,/
C[C@@H](Cn1nnc2ccccc21)NC(=O)Cn1ncc2ccccc2c1=O,0,-7,0,-5,/,/
O=C(CNCCN1CCOCC1)N1CCc2ccccc2C1,-1,-6,0,71*,3,1

# High-throughput results: PubChem BioAssay, The Scripps Research Institute Molecular Screening Center
